# Shown are actives, neighbours in structure and some others; about 2.5% of the full set was active somewhere.
# TAG inh: reduces triacylglycerol accumulation in H9c2 cells. AID 651582. 230,000 tested, 0.66% active. Nile Red lipid (TAG) fluorescence; cells loaded with 200 µM oleic acid. inhibition, % at 12.5 µM;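 active = pattern-corrected inhibition of lipid staining of at least 50% with the nuclear-stain viability signal not falling by more than 50%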;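 also: 0% = DMSO wells and 100% = triacsin C control wells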
# Cardio protect: modulators protecting cardiomyocytes from myocardial damage; protection from H2O2 cell death, % at 20 µM; H9c2 cardiomyocytes, H2O2 injury protection, ATPLite, 2 h; 360,000 tested, 0.63% active;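 active = compounds giving at least 50% protection of heart cells from peroxide-induced death in the single-dose screen, raw or plate-pattern-corrected value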;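 also: 0% = DMSO wells with peroxide and 100% = DMSO wells without peroxide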
# CRFBP-R2 agonist: CRF-BP/CRF-R2 complex agonism. HEK293 CRF-R2/CRF-BP, calcium dye fluorescence (FLIPR); percent of saturating CRF peptide response. activation, % at 13.2 µM. 350,000 tested, 0.46% active;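 active = activation of at least 50%, plus an integration ratio under a set limit after plate pattern correction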;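 also: plate controls were neutral control wells without compound for no effect and CRF at EC100 for full effect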
# hiPSC survival: hiPSC single-cell survival enhancement. ATPlite luminescence; 100% = ROCK inhibitor wells, 0% = DMSO. survival enhancement, % at 20 µM. 360,000 tested, 0.044% active. AID 602274; in the data active = survival enhancement above about 18%;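 also: cells exposed to compounds for 16 hours before the ATP read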
# SKN-1 inh: blocks SKN-1 activity in C. elegans; C. elegans VP596 Pgst-4::GFP/RFP ratio, acrylamide-induced, 24 h; inhibition, % at 21.8 µM; 360,000 tested, 0.49% active; AID 624304;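 active = interference check ratio from 0.5 to 1.5 plus GFP to RFP signal ratio inhibition reaching or exceeding a fixed threshold, cut at about 30% in these data, passing the limit was not always enough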
# CRFBP-R2 block: blocks CRF-induced signaling of the CRF-BP/CRF-R2 complex. 350,000 tested, 0.59% active. inhibition, % at 11.8 µM. HEK293 CRF-R2/CRF-BP, CRF-induced calcium fluorescence;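 active = inhibition of the ligand-induced calcium signal above about 50% at the single tested concentration, limit read from the data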
# * marks the source's active call; other numbers are inactive results; nt = no result given.
SMILES,TAG inh,Cardio protect,CRFBP-R2 agonist,hiPSC survival,SKN-1 inh,CRFBP-R2 block
CCOC(=O)COc1cc(OCC(=O)OCC)c2c3c(c(=O)oc2c1)CCCC3,nt,64*,0,0,7,2
Cc1cc(C)c(S(=O)(=O)Nc2ccc3c4c(cccc24)CC3)c(C)c1,58*,-22,-1,-4,9,29
O=C(O)COc1ccc2c3c(c(=O)oc2c1)CCCC3,-2,0,1,4,-1,22
CCCCNC(=O)C(NC(=O)c1cccc2ccccc12)C(=O)c1ccccc1 (stereo not drawn),nt,4,nt,1,-11,nt
COc1cc(/C=C2\SC(=Nc3ccccc3)NC2=O)cc(Cl)c1O,nt,-2,213*,0,1,-159
CCC/C=N/Nc1nnc(Cc2ccc(OC)c(OC)c2)c(=O)[nH]1,nt,-2,1,1,-5,-8
CCOC(=O)CCC1(C(=O)OC)C(=O)CCCCCC=C1C(=O)OC (stereo not drawn),-13,3,6,4,-8,42
Nc1nonc1-n1nnc(C(=O)N/N=C/c2ccccn2)c1-c1ccccc1,4,49,-1,0,1,-8
N#Cc1c(C(F)(F)F)cc(-c2ccccc2)nc1SCc1nc(N)nc(N2CCOCC2)n1,-252,-4,69*,7,-38,-82
O=C(NCc1n[nH]c(=S)n1-c1ccc(F)cc1)c1ccc(S(=O)(=O)N2CCOCC2)cc1,0,-3,-1,-4,38*,7
COc1ccc(NC(=O)COC(=O)CCc2nc3ccccc3c(=O)[nH]2)cc1Cl,-3,33,0,0,1,6
CC1(c2ccc(OC(F)F)cc2)NC(=O)N(/N=C/c2c(O)ccc3ccccc23)C1=O (stereo not drawn),nt,21,87*,7,-3,-122
COc1ccnc(CSC(N)=Nc2ccc(F)cc2)c1,8,-8,6,-1,-1,86*
Cc1[nH]n(-c2ccccc2)c(=O)c1/C=N/N1C(=O)c2cccc3cccc(c23)C1=O,5,40,62*,-2,7,22
COc1ccc(/C=N/NC(=O)c2ccn[nH]2)cc1COc1ccc(Cl)cc1,-11,63*,-1,2,-4,-6
CCN(CC)c1ccc2cc(S(=O)(=O)c3ccc(Cl)cc3)c(=O)oc2c1,-21,-3,118*,1,-22,-83
COc1ccc2nc3ccccc3nc2c1NC(=O)c1ccc(Cl)cc1Cl,nt,-2,178*,1,-13,-150
CC1=C(C(=O)N(C(C)C)C(C)C)CC(CC(=O)NC2CCCCC2)C(=O)N1Cc1ccccc1 (stereo not drawn),-4,-1,-3,0,6,59*
Cc1cccn2c(=O)c3cc(C(=O)NCc4ccco4)c(=N)n(C4CCCCC4)c3nc12,nt,-2,3,0,6,54*
COc1cc(/C=N/NC(=O)c2cccc(C(=O)N/N=C/c3ccc(O)c(OC)c3)n2)ccc1O,nt,3,4,0,0,11
COc1cc(C2c3cc4c(cc3OC(N3CCCC3)C2C)OCO4)cc(OC)c1O (stereo not drawn),3,-1,-1,0,-6,-17
O=C(CCc1nc2ccccc2c(=O)[nH]1)NCc1cccc(Cl)c1,nt,37,-3,1,0,11
COC(=O)c1ccc(S(=O)(=O)N2CCCCCC2)cc1,26,-1,1,-2,35*,19
CN1CCC2CC1c1cc(-c3ccc(C(F)(F)F)cc3)ccc12 (stereo not drawn),8,-4,-1,2,9,-15
COc1ccc(N2CCN(C(CNC(=O)c3ccc4c(c3)OCO4)c3cccnc3)CC2)cc1 (stereo not drawn),1,3,-1,7,-9,16
O=C(OCC(=O)c1c[nH]c2ccccc12)c1ccco1,2,-7,1,1,1,3
CCc1ccc(NC(=O)COc2cccc(-n3cnnn3)c2)cc1,nt,-1,-1,0,-4,5
O=C(NC1(C(F)(F)F)C(=O)Nc2c1c(=O)[nH]c(=O)n2Cc1ccccc1)c1ccc(Cl)cc1 (stereo not drawn),nt,3,0,1,-9,62*

# Screening results from PubChem.
